{
  "source": "PubChem BioAssay",
  "key": {"[1]": {"test": "drug combination growth inhibition, ovarian cancer – cell-based, oncology-focused library, rucaparib conditional, profiling panel (AID 1508598;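 active = normalized viability below 100% at a tested concentration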)", "details": "patient-derived ovarian cancer cells, CellTiter-Glo viability, 144 h, at 5 µM, stronger effect = lower value"}, "[2]": {"test": "growth inhibition, single agent or in combination, cell-based, chromothripsis tumors, cisplatin or BGB combos (AID 1671449);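 note: cells exposed for 96 hours; 0% = vehicle DMSO and 100% = killing by high DMSO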", "details": "LFS_MB_P medulloblastoma cells"}, "[3]": {"test": "growth inhibition, single agent and combos, cell-based, chromothripsis tumors, cisplatin or BGB combos (AID 1671450);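 note: cells exposed to compound for four days; 0% = vehicle DMSO and 100% = cell killing by high DMSO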", "details": "HDN33 neuroblastoma cells, stronger effect = higher value"}, "[4]": {"test": "growth inhibition, single agents and combos, ICB984, cell-based, cisplatin or BGB combos, synergistic combos for chromothripsis tumors (AID 1671451; call rule not given here;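 note: cells exposed for 96 hours before readout; 0% = vehicle DMSO and 100% = killing by high DMSO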)", "details": "ICB984 medulloblastoma cells, drug combinations, stronger effect = higher value"}, "[5]": {"test": "growth inhibition, single agents and combos, HTB85, cell-based, BGB or cisplatin IC20 combos, synergistic combos for chromothripsis tumors (AID 1671453);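 note: cells exposed for 96 hours before readout; 0% = vehicle DMSO and 100% = high DMSO killing control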", "details": "HTB85 osteosarcoma cells, drug combinations, stronger effect = higher value"}, "[6]": {"test": "growth inhibition, MDA-MB-436, cell-based, BGB or cisplatin combos, synergistic combos for chromothripsis tumors (AID 1671458; call rule not given here;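 note: cells exposed for 96 hours; 0% = vehicle DMSO and 100% = killing by high DMSO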)", "details": "MDA-MB-436 breast carcinoma growth inhibition, drug combinations, stronger effect = higher value"}, "[7]": {"test": "BT084 cell growth, single and combined drugs, ICGC_MB145, cisplatin and BGB IC40 combos (AID 1671461);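 note: cells exposed to drugs for 96 hours; 0% = vehicle DMSO and 100% = high DMSO full killing control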", "details": "BT084 medulloblastoma cells, drug combinations, stronger effect = higher value"}, "[8]": {"test": "RCMB18 cell growth, single agent and combined, cisplatin and BGB IC40 combos (AID 1671462);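 note: cells exposed to compound for four days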", "details": "RCMB18 medulloblastoma cells, stronger effect = higher value"}},
  "note": "Active and inactive are the calls of the source. Cut-off read from the data, not from the text of the source, unless noted: active = inhibition above about 80%; inactive = the rest.",
  "data": [
    {"smiles": "CN(C)Cc1c(C(=O)NCCOc2ccc(C(=O)NO)cc2)oc2ccccc12", "values": [
      {"measurement": "viability", "setting": "[1]; OCI-C5x cells, with rucaparib 10 µM, 100% = cells with rucaparib alone", "result": "8.92% (active)"},
      {"measurement": "viability", "setting": "[1]; OCI-C5x cells, without rucaparib", "result": "7.82% (active)"},
      {"measurement": "viability", "setting": "[1]; OCI-P5x cells, with rucaparib 20 µM, 100% = cells with rucaparib alone", "result": "5.56% (active)"},
      {"measurement": "viability", "setting": "[1]; OCI-P5x cells, without rucaparib", "result": "34% (active)"},
      {"measurement": "inhibition", "setting": "[2]; at 0.5 µM, stronger effect = higher value", "result": "21.6% (inactive)"},
      {"measurement": "inhibition", "setting": "[2]; measured here: combination with BGB IC20, at 0.005 µM", "result": -27.6, "unit": "%"},
      {"measurement": "inhibition", "setting": "[2]; measured here: combination with BGB IC40, at 0.005 µM", "result": -6.96, "unit": "%"},
      {"measurement": "inhibition", "setting": "[2]; measured here: combination with BGB IC40, at 0.05 µM", "result": 9.02, "unit": "%"},
      {"measurement": "inhibition", "setting": "[2]; measured here: combination with cisplatin, at 0.5 µM, stronger effect = higher value", "result": 46.7, "unit": "%"},
      {"measurement": "inhibition", "setting": "[2]; measured here: combination with cisplatin, at 5 µM, stronger effect = higher value", "result": 110, "unit": "%"},
      {"measurement": "inhibition", "setting": "[3]; BGB combo, at 5 µM", "result": 99.4, "unit": "%"},
      {"measurement": "inhibition", "setting": "[3]; at 0.5 µM", "result": "78.8% (inactive)"},
      {"measurement": "inhibition", "setting": "[3]; cisplatin combo, at 5 µM", "result": 99.8, "unit": "%"},
      {"measurement": "inhibition", "setting": "[3]; measured here: with BGB IC20 combination, at 0.5 µM", "result": 69, "unit": "%"},
      {"measurement": "inhibition", "setting": "[3]; measured here: with cisplatin IC20 combination, at 0.5 µM", "result": 82.8, "unit": "%"},
      {"measurement": "inhibition", "setting": "[3]; single agent, at 5 µM", "result": 99.8, "unit": "%"},
      {"measurement": "inhibition", "setting": "[4]; BGB IC20 combo, at 0.005 µM", "result": 27.4, "unit": "%"},
      {"measurement": "inhibition", "setting": "[4]; BGB IC40 combo, at 0.005 µM", "result": 31.8, "unit": "%"},
      {"measurement": "inhibition", "setting": "[4]; BGB IC40 combo, at 0.05 µM", "result": 93.6, "unit": "%"},
      {"measurement": "inhibition", "setting": "[4]; at 0.5 µM", "result": "-23.7% (inactive)"},
      {"measurement": "inhibition", "setting": "[4]; cisplatin combo, at 0.05 µM", "result": 93.4, "unit": "%"},
      {"measurement": "inhibition", "setting": "[4]; cisplatin combo, at 0.5 µM", "result": -34.8, "unit": "%"},
      {"measurement": "inhibition", "setting": "[4]; cisplatin combo, at 5 µM", "result": -32, "unit": "%"},
      {"measurement": "inhibition", "setting": "[4]; measured here: 5 uM single agent, at 5 µM", "result": -19.3, "unit": "%"},
      {"measurement": "inhibition", "setting": "[5]; at 0.5 µM", "result": "87.5% (active)"},
      {"measurement": "inhibition", "setting": "[5]; measured here: with BGB IC20, at 0.5 µM", "result": 87.4, "unit": "%"},
      {"measurement": "inhibition", "setting": "[5]; measured here: with BGB IC20, at 5 µM", "result": 99.8, "unit": "%"},
      {"measurement": "inhibition", "setting": "[5]; measured here: with cisplatin IC20, at 0.5 µM", "result": 90.7, "unit": "%"},
      {"measurement": "inhibition", "setting": "[5]; measured here: with cisplatin IC20, at 5 µM", "result": 99.9, "unit": "%"},
      {"measurement": "inhibition", "setting": "[5]; single agent, at 5 µM", "result": 99.8, "unit": "%"},
      {"measurement": "inhibition", "setting": "[6]; at 0.5 µM", "result": "43.7% (inactive)"},
      {"measurement": "inhibition", "setting": "[6]; measured here: BGB combination, at 0.5 µM", "result": 36, "unit": "%"},
      {"measurement": "inhibition", "setting": "[6]; measured here: BGB combination, at 5 µM", "result": 60, "unit": "%"},
      {"measurement": "inhibition", "setting": "[6]; measured here: cisplatin combination, at 0.5 µM", "result": 42, "unit": "%"},
      {"measurement": "inhibition", "setting": "[6]; measured here: cisplatin combination, at 5 µM", "result": 69.4, "unit": "%"},
      {"measurement": "inhibition", "setting": "[7]; at 0.5 µM", "result": "52% (inactive)"},
      {"measurement": "inhibition", "setting": "[7]; cisplatin combination, at 0.5 µM", "result": 79.4, "unit": "%"},
      {"measurement": "inhibition", "setting": "[7]; cisplatin combination, at 5 µM", "result": 101, "unit": "%"},
      {"measurement": "inhibition", "setting": "[7]; measured here: BGB IC40 combination 0.05 uM, at 0.05 µM", "result": 30.2, "unit": "%"},
      {"measurement": "inhibition", "setting": "[7]; single agent, at 5 µM", "result": 108, "unit": "%"},
      {"measurement": "inhibition", "setting": "[8]; at 0.5 µM", "result": "47.1% (inactive)"},
      {"measurement": "inhibition", "setting": "[8]; cisplatin combo, at 5 µM", "result": 96.9, "unit": "%"},
      {"measurement": "inhibition", "setting": "[8]; measured here: BGB IC40 combination, at 0.05 µM", "result": 20.1, "unit": "%"},
      {"measurement": "inhibition", "setting": "[8]; measured here: combination with cisplatin, at 0.5 µM", "result": 58.8, "unit": "%"},
      {"measurement": "inhibition", "setting": "[8]; single agent, at 5 µM", "result": 92.2, "unit": "%"}
    ]}
  ]
}
